# PubChem BioAssay
# The source made the active and inactive calls.
# Columns and labels:
# [1] = A549 cell viability effects, profiling panel, calcein-AM fluorescence, 48 h, basal (AID 1162); settings: higher = more signal
# [2] = adipocyte viability effects, profiling panel, cell-based, 3T3-L1 adipocytes, calcein-AM fluorescence, 48 h, basal (AID 1163); settings: 3T3-L1 adipocytes viability, higher = more signal
# [3] = HepG2 cell viability effects, profiling panel, calcein-AM fluorescence, 48 h, basal (AID 1164); settings: higher = more signal
# [4] = MM1S cell viability effects, profiling panel, calcein-AM fluorescence, 48 h, basal (AID 1165); settings: higher = more signal;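 note: viability of MM1S multiple myeloma cells under basal unstimulated conditions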
# [5] = basal RPMI8226 viability, no added stimulus, profiling panel, cell-based, calcein-AM fluorescence, 48 h, PK04 Diversity Set (AID 1166); settings: RPMI8226 myeloma viability, higher = more signal;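 note: cells grown under basal conditions without added stimulus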
# [6] = basal HepG2 mitochondrial membrane potential changes, profiling panel, cell-based, JC-1 fluorescence, 24 h, 100 nL compound (AID 1167); settings: higher = more signal
# [7] = basal 3T3-L1 adipocyte mitochondrial potential changes, profiling panel, cell-based, JC-1 fluorescence, 3T3-L1 adipocytes, 24 h, 100 nL compound (AID 1168); settings: JC-1 mitochondrial fluorescence, higher = more signal, called active from +8 up or from −8 down
# [8] = basal RPMI8226 mitochondrial membrane potential changes, profiling panel, cell-based, JC-1 fluorescence, 24 h, 100 nL compound (AID 1169); settings: RPMI8226 myeloma, JC-1 mitochondrial potential fluorescence, higher = more signal
# [9] = basal MM1S mitochondrial membrane potential changes, profiling panel, cell-based, JC-1 fluorescence, 24 h, 100 nL compound (AID 1170); settings: higher = more signal
# [10] = A549 lung cancer cell viability effects, profiling panel, resazurin fluorescence, 24 h, PK04 Diversity Set (AID 1171); settings: higher = more signal, called active from +8 up or from −8 down
# Note: test concentration not given here.
Structure (SMILES),z-score [1],z-score [2],z-score [3],z-score [4],z-score [5],z-score [6],z-score [7],z-score [8],z-score [9],z-score [10]
O=C1O[C@H](c2ccccc2)[C@H](c2ccccc2)N2[C@H]1[C@@H](C(=O)NC[C@H](O)c1ccccc1)[C@]1(C(=O)Nc3ccc(C#CC4=CCCCC4)cc31)[C@H]2c1ccc(O)cc1,-1.06,1.72,-1.25,-3.18,-3.47,-2.78,-0.683 (inactive),-0.87,-0.544,0.237 (inactive)
CCCCCCC#C[Si](O[C@H](c1ccccc1)c1cn([C@H](C)c2ccccc2)nn1)(C(C)C)C(C)C,-0.577,-1.2,0.0417,0.227,0.0204,3.36,-0.0744 (inactive),-0.846,-1.19,2.74 (inactive)
C=CCOC(=O)[C@@H]1[C@H]2C(=O)O[C@H](c3ccccc3)[C@H](c3ccccc3)N2[C@H](c2ccc(OCCOC(=O)[C@H]3C[C@H]4C(=O)N[C@@H](Cc5ccccc5)C(=O)N4[C@H]3c3ccc(O)cc3)cc2)[C@@]12C(=O)Nc1ccc(I)cc12,-0.688,-0.724,-0.0809,-3.46,-2.98,-0.638,1.43 (inactive),-0.609,-1.4,-0.0596 (inactive)
CO[C@H]1O[C@H](CO)[C@@H](OC(=O)Nc2ccc3c(c2)OCO3)[C@H](OC(=O)Nc2ccc3c(c2)OCO3)[C@H]1OC(=O)Nc1ccc2c(c1)OCO2,-0.689,-0.121,-1.09,-1.57,-0.566,0.328,0.374 (inactive),0.0119,0.961,0.38 (inactive)
O=C1O[C@H](c2ccccc2)[C@H](c2ccccc2)N2[C@H]1[C@@H](C(=O)Nc1nc3ccccc3s1)[C@]1(C(=O)Nc3ccc(C#CC4=CCCCC4)cc31)[C@H]2c1ccc(OCCO)cc1,-0.641,1.07,-0.819,-1.69,-1.7,-3.34,0.256 (inactive),-1.07,-1.8,0.18 (inactive)
[N-]=[N+]=NCc1ccccc1[C@H]1OC(c2ccc(OCCCO)cc2)=N[C@@]1(Cc1ccccc1)C(=O)O,1.17,-1.06,0.991,0.791,0.465,-0.0179,0.241 (inactive),-0.491,-0.804,0.932 (inactive)
O=C1O[C@@H](c2ccccc2)[C@@H](c2ccccc2)N2[C@@H](c3ccc(O)cc3)[C@]3(C(=O)Nc4ccccc43)[C@@H](C(=O)NC[C@H](O)c3ccccc3)[C@H]12,0.0061,0.874,-0.121,-0.0487,-1.08,-1.5,-0.377 (inactive),-0.774,0.32,0.314 (inactive)
[N-]=[N+]=NCc1ccccc1[C@H]1OC(c2ccc(OCCCO)cc2)=N[C@@]1(Cc1ccccc1)C(=O)NCC(O)CO (stereo not given in full),0.347,-0.445,0.547,-1.9,-1.36,0.831,-0.699 (inactive),-0.399,-1.11,0.951 (inactive)
CN1C(=O)C2C=CC(C(O)c3ccc(Br)cc3)N(Nc3ccccc3)C2C1=O (stereo not given),0.622,-0.384,1.17,-0.0257,-0.119,-3.16,-1 (inactive),0.0774,-0.425,-0.443 (inactive)
CCN(CC)c1ccc(N2CC=CC34O[C@@H]5/C=C\CCC(C)OC(=O)C5[C@H]3C(=O)N(CCCCCCO)[C@@H]4C2=O)cc1 (stereo not given in full),1.21,-1.09,0.674,1.57,0.153,1.25,-1.02 (inactive),0.0282,0.846,0.606 (inactive)
C=CCC(OC(C)=O)[C@@H]1[C@@H](N(Cc2ccc(-c3ccccc3)cc2)C(=O)c2ccc(C)cc2)c2cc(OCCCO)ccc2N1C(=O)Cc1ccc(OC)cc1 (stereo not given in full),0.837,0.705,2.23,0.711,0.815,4.08,-0.172 (inactive),0.768,-0.496,0.267 (inactive)
CCCCC(=C=CC[C@H](O)c1ccccc1OCCO)C[C@H](O)c1cc(Cl)cc(Cl)c1O,0.441,-0.0739,0.105,-3.29,-2.59,-0.605,0.201 (inactive),-0.655,-1.13,0.135 (inactive)
CN(C)CCCCNC(=O)[C@@H]1C[C@@H]2C(=O)N[C@@H](CCCCN)C(=O)N2[C@@H]1c1cccc(OCCO)c1,-0.144,-0.736,-1.03,-0.058,0.376,-1.01,-0.0937 (inactive),-0.737,-0.0289,-0.391 (inactive)
COCC1C2CC[C@H]3C(OCc4ccc(F)cc4C(F)(F)F)OC[C@]4(C)[C@H]3C2=C(CN4C(=O)OC(C)(C)C)[C@H](C)C1COC (stereo not given in full),-0.201,-0.511,0.922,-2.86,-3.14,1.53,-0.453 (inactive),-0.507,-1.42,-0.546 (inactive)
C=C[C@H](C)[C@H](O)c1ccc(OCCO)cc1,-0.001,0.557,-0.548,1.17,-0.484,0.221,-0.721 (inactive),-0.238,-0.339,-0.276 (inactive)
O=C1OCC=C[C@H]2OC34C=CCN(Cc5ccccc5)C(=O)[C@H]3N(CCCO)C(=O)[C@@H]4[C@@H]12 (stereo not given in full),-0.518,0.676,-1.28,0.772,0.0919,0.0708,-0.0748 (inactive),0.242,0.252,-0.196 (inactive)

Structure (SMILES),z-score [1],z-score [2],z-score [3],z-score [4],z-score [5],z-score [6],z-score [7],z-score [8],z-score [9],z-score [10]
CCN(CC)c1ccc(N2CC=CC34O[C@@H]5C=CCCOC(=O)C5[C@H]3C(=O)N(CCCO)[C@@H]4C2=O)cc1 (stereo not given in full),-0.0905,0.848,0.0124,-0.0503,-0.402,0.723,0.673 (inactive),0.0131,0.744,-0.209 (inactive)
CC(C)(C)OC(=O)CC[C@]1(C(=O)NCC(O)CO)N=C(c2ccc(OCCCO)cc2)O[C@H]1c1ccccc1CN=[N+]=[N-] (stereo not given in full),-1.22,0.351,-0.504,-1.1,-1.44,-1.02,-0.484 (inactive),0.574,0.649,-0.323 (inactive)
NC(=O)[C@]1(Cc2ccccc2)N=C(c2ccc(OCCCO)cc2)O[C@@H]1c1ccccc1,-0.399,0.879,-0.603,-0.598,-1.94,-1.43,-0.517 (inactive),-0.775,1.18,-0.784 (inactive)
CO[C@H]1O[C@H](CO)[C@@H](OC(=O)Nc2cccc(F)c2)[C@H](OC(=O)Nc2ccccc2-c2ccccc2)[C@@H]1OC(=O)Nc1ccccc1-c1ccccc1,-2.35,0.63,-1.85,-2.28,-2.37,-0.27,0.827 (inactive),-0.877,-1.38,-2.79 (inactive)
O=S(=O)(NCCCO)c1ccc(Br)cc1,0.819,-0.307,0.492,0.704,1.24,0.76,0.371 (inactive),0.514,-0.722,-0.285 (inactive)
CCCC[C@@H]1C[C@H]1[C@@H](NC(=O)c1ccco1)c1ccccc1,-2.22,-0.252,-2.22,-3.27,-4.74,-3.6,-1.27 (inactive),-0.759,-2.24,2.55 (inactive)
O=C1c2ccccc2[C@](Cc2ccccc2I)(C(=O)O)[C@H](c2ccc(CO)cc2)N1Cc1ccccc1C(F)(F)F,-0.26,-0.24,0.458,-1.58,-2.58,-0.51,-0.476 (inactive),-0.832,-0.478,0.427 (inactive)
CC(C)C(CO)N1C(=O)[C@@H]2[C@H]3C(=O)OCC=C[C@H]3OC23C=CCN(c2ccc4ccccc4c2)C(=O)[C@@H]13 (stereo not given in full),-0.339,0.126,0.21,0.88,-1.02,-0.124,0.106 (inactive),-0.651,1.1,0.156 (inactive)
COc1ccc([Si](C)(C)[C@@H]2[C@@H](CCO)O[C@]3(C(=O)N(Cc4cccc(N(C=O)c5ccccc5)c4)c4ccccc43)[C@H]2C)cc1,-1.54,1.72,-0.854,-1.12,-1.68,0.719,-0.0903 (inactive),-0.881,0.0823,-2.24 (inactive)
OCCCc1cc[n+](Cc2cccc(OC(F)(F)F)c2)cc1,-0.0193,0.997,-1.18,0.277,-1.86,1.14,-0.487 (inactive),-0.0293,-0.978,0.484 (inactive)
COc1ccc([Si](C)(C)[C@@H]2[C@@H](CC(=O)N3Cc4ccccc4C[C@H]3CO)O[C@]3(C(=O)N(Cc4cccc(N5C(=O)COc6ccccc65)c4)c4ccccc43)[C@H]2C)cc1,0.196,1.34,0.553,-0.296,-1.47,0.411,1.52 (inactive),-1.17,-0.974,-0.751 (inactive)
C=C(CCCC)C(=O)CC[C@H](OC(C)=O)c1ccc(CO)o1,-0.0395,1.87,-0.576,-1.65,-0.0314,0.299,1.14 (inactive),0.0658,0.376,-0.485 (inactive)
Cc1cccc(/C=C/C=O)c1,0.175,-0.49,0.486,-0.127,-0.46,0.895,0.898 (inactive),-0.691,-0.313,0.0956 (inactive)
CCCCCN1CC=CC23O[C@@H]4C=CCCOC(=O)C4[C@H]2C(=O)N(CCCO)[C@@H]3C1=O (stereo not given in full),-0.55,0.133,-0.904,0.0357,-0.0158,-0.639,-0.361 (inactive),-0.606,0.00824,-0.0645 (inactive)
Cc1ccc(S[C@]2(C(=O)NCCN3CCOCC3)CC(=O)N(C3CCCCC3)[C@@H]2c2ccc(CO)cc2)cc1,2.25,0.486,0.555,0.309,-0.65,-0.0786,-0.281 (inactive),0.698,0.485,1.51 (inactive)
